Source: PubChem BioAssay (National Center for Advancing Translational Sciences (NCATS))
Nrf2 block: Nrf2 pathway inhibition; 360,000 compounds, 2.1% hits; A549 ARE-Fluc reporter, luciferase luminescence, 18-24 h; Potency, µM (top dose mostly 46 µM), for inactives: top-dose activity change, negative = inhibition, actives largely listed as inhibitors; further: on the % scale 0 is the no-effect control and ±100 the full control effect; nearly all actives have a fitted effect of over 60% in size
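A549 ARE_Fluc cells, 5000/well, 5% FBS OPTI-MEM; compounds in dose-response, 18-24 h at 37 °C/5% CO2; CellTiter-Fluor viability read (Ex 405/Em 525), then BugLite luciferase luminescence = Nrf2 activity.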
Nrf2 ARE act: Nrf2 pathway activation | AREc32 ARE-luciferase reporter (MCF7-derived line), luminescence, 24 h | Potency, µM (titrated, usually from 46.1 µM), inactives show at the highest dose activation, actives largely listed as activators | 410,000 compounds, 0.31% hits | AID 624171; further: % of control where 0% means no effect; nearly all actives have a fitted effect of over 65% in size
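Quantitative high-throughput format: AREc32 reporter cells, 1000 per well, received compound by pin transfer and were incubated 24 hr at 37 deg C, 5% CO2, before Steady-Glo luminescence detection.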
ELG1 repair inh: blocks ELG1-dependent DNA repair in HEK293T cells; 330,000 compounds, 2.3% hits; HEK293T ELG1-luciferase reporter, luminescence, 16 h; DNA damage induced by 5-fluorouridine; Potency, µM (highest dose often 46.1 µM), inactives show at the highest dose activity change, negative = inhibition, usual class: inhibitors; further: on the % scale 0 is the no-effect control and ±100 the full control effect; nearly all actives have a fitted effect of over 55% in size
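HEK293T cells expressing luciferase-tagged ELG1 (2,000/well) received 5-Fluorouridine plus compound or DMSO for 16 hr at 37 °C. Luciferase was read by ONE-Glo luminescence after 30 min at room temperature.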
A549 tox: A549 cytotoxicity, counter-screen for Nrf2 inhibitors; A549 ARE-Fluc cells, CellTiter-Fluor viability, 18-24 h; Potency, µM (series often up to 46 µM), inactives show at the top dose activity change, negative = cytotoxicity, usual class: inhibitors; 390,000 compounds, 0.16% hits; further: on the % scale 0 is the no-effect control and ±100 the full control effect
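A549 ARE_Fluc cells in 5% FBS OPTI-MEM were exposed to compounds in concentration-response for 18-24 h at 37 deg C. Viability was read by CellTiter-Fluor fluorescence (Ex 405/Em 525) after 30 min, before the luciferase read.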
mIDH1 inhibitor: human IDH1 R132H inhibition; 390,000 compounds, 0.093% hits; O75874; Potency, µM (series often up to 76.6 µM), for the others: at the top dose activity change, negative = inhibition, usual class: inhibitors; IDH1-R132H enzyme, NADPH consumption, diaphorase/resazurin fluorescence; further: on the % scale 0 is the no-effect control and ±100 the full control effect; nearly all actives have a fitted effect of over 65% in size
Target sequence (O75874 whole entry R132H, stated change not applied): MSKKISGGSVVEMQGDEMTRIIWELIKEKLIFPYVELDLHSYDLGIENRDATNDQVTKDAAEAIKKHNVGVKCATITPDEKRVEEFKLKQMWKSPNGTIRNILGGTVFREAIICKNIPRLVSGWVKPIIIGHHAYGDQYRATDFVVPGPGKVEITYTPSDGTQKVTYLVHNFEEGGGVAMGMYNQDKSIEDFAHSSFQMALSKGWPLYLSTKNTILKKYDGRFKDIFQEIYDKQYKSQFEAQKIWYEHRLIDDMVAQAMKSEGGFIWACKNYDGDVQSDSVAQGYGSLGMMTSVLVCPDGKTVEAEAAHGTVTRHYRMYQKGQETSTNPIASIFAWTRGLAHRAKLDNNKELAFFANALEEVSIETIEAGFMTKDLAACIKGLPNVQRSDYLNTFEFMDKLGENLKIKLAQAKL
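IDH1-R132H (0.5 ug/mL) preincubated 30 min with compound, then NADPH (0.016 mM) and alpha-KG (2 mM) added; 80 min at RT, pH 7.5. Remaining NADPH coupled via diaphorase/resazurin to fluorescence (540/590 nm); concentration-response curves normalized to no-enzyme control.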
* = called active by the depositor; ? = inconclusive; nt = no result shown. Compounds with a hit are over-represented: about 3.8% of the library has one in this group of screens. The call rests on the fitted dose curve; in most records, active means well fitted curve in the direction sought with a large enough effect; inconclusive means small, poorly fitted or top-dose-only effect, or another doubt; inactive means no such curve, though single readings can be large; an effect the other way counts as inactive or inconclusive. Potency means the concentration at half of the fitted maximal effect.

SMILES | Nrf2 block | Nrf2 ARE act | ELG1 repair inh | A549 tox | mIDH1 inhibitor
Cc1[nH]n(C2=NCCS2)c(=O)c1N=Nc1cccc(C(F)(F)F)c1 | -11% | 0% | 2.9µM* | ? | 1%
N=c1c2c(ccn1CCCCc1ccccc1)Oc1ccc3ccccc3c1C2c1ccccc1 (stereo not given) | ? | nt | nt | -20% | nt
CCN1C(=O)[C@H]2[C@@H](c3ccc(-c4ccc(Cl)c(Cl)c4)cc3)N3CCCC[C@@]3(C(=O)OC)[C@H]2C1=O | ? | -2% | 25% | -8% | -12%
COc1cc(NC(=O)c2ccco2)c(C(=O)OCC(=O)c2c[nH]c3ccccc23)cc1OC | -11% | 7% | 8.2µM* | 0% | 4%
Cc1ccc(N2CCN(C(=O)NCc3noc4ccccc34)CC2C)cc1 (stereo not given) | 9% | 8% | nt | 8% | 0%
CC(C)N(Cc1ccccc1)S(=O)(=O)c1cccs1 | -7% | 0% | -8% | 1% | 20%
CCc1ccc(-c2cc(C)no2)cc1S(=O)(=O)N1CCOc2ccc(C)cc21 | 13µM* | 3% | ? | 2% | -15%
O=C(CSc1nc(=O)[nH]c2c1CCCC2)Nc1ccccc1C(F)(F)F | nt | 3% | nt | 3% | 18%
Cc1noc(C)c1COC(=O)c1cccc(S(=O)(=O)N2CCCCCC2)c1 | ? | 2% | 5.8µM* | -12% | 0%
COc1ccc(OC)c(C2=Nn3c(nnc3C3CCCCC3)SC2)c1 | 21µM* | 0% | ? | -18% | -6%
O=C(NCCc1ccccc1Cl)C1CCC(=O)N(CC2CCCCC2)C1 (stereo not given) | 10% | 0% | 0% | -2% | -2%
CCCNC(=O)c1ccc(N2CCC3(CC2)CC(c2ccccc2)=NO3)c(NC(=O)c2ccc(Br)cc2)c1 | -15% | 0% | ? | -2% | 2%
COc1ccccc1S(=O)(=O)Cc1ccc(C(=O)NCc2ccc(Cl)cc2)o1 | ? | 0% | nt | -5% | 0%
O=C(N/N=C/C(Br)=C/c1ccccc1)c1cccs1 | ? | 10µM* | ? | ? | -5%
COc1ccc(C2CC(=O)c3cc(-c4nc(-c5cccc([N+](=O)[O-])c5)cs4)c(=O)n(-c4cccc(C)c4)c3C2)cc1 (stereo not given) | -6% | -1% | nt | -1% | -17%
CCc1nc(-c2ccc(OC)c(OC)c2)cc2cc(OC)c(OC)cc12 | 2% | 0% | 26µM* | 6% | 3%
O=C(COc1ccccc1C(=O)NCc1ccccc1)Nc1ccccc1 | -11% | 3% | ? | 2% | -11%
Cc1nc([N+](=O)[O-])c(Br)n1Cc1ccc(Cl)c(Cl)c1 | 16µM* | -3% | ? | ? | ?
Cc1ccc(CNC(=O)CN2C(=O)CCn3nc(-c4ccccc4)cc32)cc1 | -5% | -1% | nt | 1% | -6%
CC1CC2C3CCC4=CC(=O)C=CC4(C)[C@@]3(Cl)C(O)CC2(C)C1(O)C(=O)CO (stereo not given in full) | ? | 0% | nt | -13% | -9%
CCN(C(=O)Cn1c(=O)n(CCCS(=O)(=O)C2CCCCC2)c(=O)c2ccccc21)c1cccc(C)c1 | ? | 0% | nt | -2% | -1%
NC(=S)N/N=C1\CCOc2ccc(Cl)cc21 | ? | 12% | 21µM* | 1% | 13%
CC(C)S(=O)(=O)c1oc(-c2ccc(F)cc2)nc1S(=O)(=O)c1ccccc1 | ? | ? | nt | ? | 17%
O=S(=O)(c1ccccc1Br)N1CCN(c2nc(-c3ccccc3)nc3ccccc23)CC1 | 0% | nt | nt | 0% | nt
CC(C)CC(=O)NC(NC(=S)Nc1cccc2cccnc12)C(Cl)(Cl)Cl (stereo not given) | 21µM* | 7% | ? | -21% | 2%
CC(=O)Nc1ccc(NS(=O)(=O)c2ccc3c(c2)CC(C)N3C(=O)C2CCC2)cc1 (stereo not given) | 19% | 1% | nt | -2% | 7%
Cc1ccc(OCC(=O)c2cc(C)n(Cc3cccs3)c2C)c([N+](=O)[O-])n1 | 12µM* | 0% | ? | -6% | -5%
Cn1c(=O)c2c(nc(NC3CCCCC3)n2CC(=O)C23CC4CC(CC(C4)C2)C3)n(C)c1=O | -8% | 2% | 7.3µM* | 0% | -6%
